Columns and labels:
Assay in all cases: log2 ratio of Biotin-Ahx-Ub-VS probe labelling (fragment/DMSO); higher = less target engagement (more negative = stronger competition), active = hit call of the paper (q ≤ 0.05, log2 ratio ≤ -1)
Details in all cases: compound concentration: 200 uM; treatment time: 3 h
USP34 = USP34 (UniProt Q70CQ2)
How it was run: (§1)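 Triplicate samples of HEK293T lysate, 495 µg each, received fragment at 200 µM or vehicle for 3 h, followed by Biotin-Ahx-Ub-VS (0.5 µM final) for 1 h. After NeutrAvidin enrichment of labelled DUBs and LysC/trypsin digestion, peptides were run by diaPASEF LC-MS/MS. The values are average log2 fragment/vehicle ratios from global-median-normalised Spectronaut label-free quantities, tested by unpaired t-test on proteins having ≥2 unique peptides.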

USP36 = target: T1, USP36 (UniProt Q9P275)
T1 sequence (whole entry): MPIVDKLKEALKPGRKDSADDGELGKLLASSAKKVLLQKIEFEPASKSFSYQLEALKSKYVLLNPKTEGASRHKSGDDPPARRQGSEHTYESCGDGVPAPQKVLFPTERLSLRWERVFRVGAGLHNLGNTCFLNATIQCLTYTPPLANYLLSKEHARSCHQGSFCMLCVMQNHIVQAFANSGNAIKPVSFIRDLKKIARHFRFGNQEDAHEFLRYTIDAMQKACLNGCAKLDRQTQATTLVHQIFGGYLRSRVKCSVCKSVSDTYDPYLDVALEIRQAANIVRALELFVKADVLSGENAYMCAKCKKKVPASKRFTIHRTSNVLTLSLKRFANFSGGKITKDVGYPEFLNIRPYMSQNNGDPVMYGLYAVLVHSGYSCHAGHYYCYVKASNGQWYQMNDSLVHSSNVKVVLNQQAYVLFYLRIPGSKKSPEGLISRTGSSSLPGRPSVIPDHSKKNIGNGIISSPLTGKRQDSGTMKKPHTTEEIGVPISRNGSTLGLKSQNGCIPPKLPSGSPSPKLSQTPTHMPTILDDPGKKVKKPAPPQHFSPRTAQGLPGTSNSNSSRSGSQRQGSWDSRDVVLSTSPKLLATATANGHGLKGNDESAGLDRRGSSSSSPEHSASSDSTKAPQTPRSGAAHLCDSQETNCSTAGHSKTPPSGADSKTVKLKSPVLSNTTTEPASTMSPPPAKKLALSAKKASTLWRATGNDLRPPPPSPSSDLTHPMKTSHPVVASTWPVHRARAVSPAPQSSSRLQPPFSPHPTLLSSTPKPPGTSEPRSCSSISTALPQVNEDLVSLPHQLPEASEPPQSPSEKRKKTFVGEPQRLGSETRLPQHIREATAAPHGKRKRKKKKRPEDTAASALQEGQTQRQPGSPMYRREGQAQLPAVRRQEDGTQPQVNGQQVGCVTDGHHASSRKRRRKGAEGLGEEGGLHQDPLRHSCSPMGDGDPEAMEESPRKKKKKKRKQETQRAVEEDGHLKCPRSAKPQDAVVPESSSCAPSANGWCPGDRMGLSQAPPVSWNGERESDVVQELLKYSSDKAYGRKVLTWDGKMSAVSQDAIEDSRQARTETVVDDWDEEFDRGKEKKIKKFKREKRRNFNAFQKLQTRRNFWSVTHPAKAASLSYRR
How it was run: as §1

USP38 = target: T2, USP38 (UniProt Q8NB14)
T2 sequence (whole entry): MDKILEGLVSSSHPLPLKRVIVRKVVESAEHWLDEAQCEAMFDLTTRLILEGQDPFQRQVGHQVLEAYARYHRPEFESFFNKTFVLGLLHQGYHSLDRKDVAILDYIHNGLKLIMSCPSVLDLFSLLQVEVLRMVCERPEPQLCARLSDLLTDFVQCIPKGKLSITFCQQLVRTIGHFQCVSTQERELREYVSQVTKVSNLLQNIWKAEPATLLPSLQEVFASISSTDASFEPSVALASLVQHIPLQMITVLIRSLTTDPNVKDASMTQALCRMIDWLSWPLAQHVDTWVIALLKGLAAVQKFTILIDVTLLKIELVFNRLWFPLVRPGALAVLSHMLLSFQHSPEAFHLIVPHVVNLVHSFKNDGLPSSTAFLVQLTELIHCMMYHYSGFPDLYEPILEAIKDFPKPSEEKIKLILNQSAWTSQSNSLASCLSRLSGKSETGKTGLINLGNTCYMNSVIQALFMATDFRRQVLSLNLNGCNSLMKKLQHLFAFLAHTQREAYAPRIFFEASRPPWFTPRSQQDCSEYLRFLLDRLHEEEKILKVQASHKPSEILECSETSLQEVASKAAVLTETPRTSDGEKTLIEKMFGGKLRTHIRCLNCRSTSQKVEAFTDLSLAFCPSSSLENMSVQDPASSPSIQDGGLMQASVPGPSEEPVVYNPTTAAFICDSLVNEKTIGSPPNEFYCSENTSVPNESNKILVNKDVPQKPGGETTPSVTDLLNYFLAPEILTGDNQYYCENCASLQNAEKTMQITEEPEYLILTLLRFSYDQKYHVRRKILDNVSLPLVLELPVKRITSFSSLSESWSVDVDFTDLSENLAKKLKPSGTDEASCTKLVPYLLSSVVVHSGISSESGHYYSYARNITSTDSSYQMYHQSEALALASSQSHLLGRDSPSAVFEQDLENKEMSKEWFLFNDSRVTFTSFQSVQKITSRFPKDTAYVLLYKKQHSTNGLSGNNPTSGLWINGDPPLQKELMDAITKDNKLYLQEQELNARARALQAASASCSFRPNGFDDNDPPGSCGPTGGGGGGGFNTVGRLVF
How it was run: as §1

USP39 = target: T3, USP39 (UniProt Q53GS9)
T3 sequence (whole entry): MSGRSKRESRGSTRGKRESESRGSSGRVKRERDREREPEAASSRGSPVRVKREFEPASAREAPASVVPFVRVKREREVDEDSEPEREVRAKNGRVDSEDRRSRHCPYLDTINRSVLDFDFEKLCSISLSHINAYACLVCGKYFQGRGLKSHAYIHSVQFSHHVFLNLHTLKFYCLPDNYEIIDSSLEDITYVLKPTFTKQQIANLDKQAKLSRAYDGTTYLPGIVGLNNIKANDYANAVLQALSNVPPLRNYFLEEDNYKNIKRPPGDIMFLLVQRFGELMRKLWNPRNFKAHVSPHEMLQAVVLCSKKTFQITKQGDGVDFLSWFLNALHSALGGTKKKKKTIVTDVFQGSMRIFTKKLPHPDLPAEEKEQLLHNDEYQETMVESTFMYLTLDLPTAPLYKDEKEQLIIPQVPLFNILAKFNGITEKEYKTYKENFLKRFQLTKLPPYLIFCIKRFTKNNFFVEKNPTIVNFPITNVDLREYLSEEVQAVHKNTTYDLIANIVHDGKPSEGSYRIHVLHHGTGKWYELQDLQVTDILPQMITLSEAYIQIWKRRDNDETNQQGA
How it was run: as §1

USP4 = target: T4, USP4 (UniProt Q13107)
T4 sequence (whole entry): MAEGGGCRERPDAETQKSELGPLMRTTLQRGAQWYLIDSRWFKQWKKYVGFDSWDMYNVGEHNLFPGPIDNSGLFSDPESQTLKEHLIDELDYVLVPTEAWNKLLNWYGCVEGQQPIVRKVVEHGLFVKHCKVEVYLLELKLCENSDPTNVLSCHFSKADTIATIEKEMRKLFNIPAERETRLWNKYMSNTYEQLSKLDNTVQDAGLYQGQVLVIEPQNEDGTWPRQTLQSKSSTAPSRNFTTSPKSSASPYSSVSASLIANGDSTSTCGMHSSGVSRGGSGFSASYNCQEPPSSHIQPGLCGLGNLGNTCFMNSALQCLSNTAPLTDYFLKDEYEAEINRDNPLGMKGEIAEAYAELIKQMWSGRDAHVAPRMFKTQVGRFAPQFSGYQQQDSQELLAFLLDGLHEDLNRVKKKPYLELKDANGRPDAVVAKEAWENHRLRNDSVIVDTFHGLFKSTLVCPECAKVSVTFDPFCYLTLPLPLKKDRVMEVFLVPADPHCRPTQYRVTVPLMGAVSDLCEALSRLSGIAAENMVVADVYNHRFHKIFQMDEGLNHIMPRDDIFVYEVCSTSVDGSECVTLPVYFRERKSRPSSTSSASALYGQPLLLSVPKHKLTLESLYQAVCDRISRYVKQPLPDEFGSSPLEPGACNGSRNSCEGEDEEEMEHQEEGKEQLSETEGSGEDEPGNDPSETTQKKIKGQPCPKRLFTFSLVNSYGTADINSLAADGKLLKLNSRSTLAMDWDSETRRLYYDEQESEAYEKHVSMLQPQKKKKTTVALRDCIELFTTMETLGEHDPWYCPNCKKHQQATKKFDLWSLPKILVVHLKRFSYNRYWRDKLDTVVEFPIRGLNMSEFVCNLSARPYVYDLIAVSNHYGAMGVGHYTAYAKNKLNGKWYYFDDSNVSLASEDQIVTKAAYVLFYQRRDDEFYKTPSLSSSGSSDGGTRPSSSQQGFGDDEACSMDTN
How it was run: as §1

Measured: log2 ratio of Biotin-Ahx-Ub-VS probe labelling

Chain of USP34 (Q70CQ2 whole entry, the tested form may be a part): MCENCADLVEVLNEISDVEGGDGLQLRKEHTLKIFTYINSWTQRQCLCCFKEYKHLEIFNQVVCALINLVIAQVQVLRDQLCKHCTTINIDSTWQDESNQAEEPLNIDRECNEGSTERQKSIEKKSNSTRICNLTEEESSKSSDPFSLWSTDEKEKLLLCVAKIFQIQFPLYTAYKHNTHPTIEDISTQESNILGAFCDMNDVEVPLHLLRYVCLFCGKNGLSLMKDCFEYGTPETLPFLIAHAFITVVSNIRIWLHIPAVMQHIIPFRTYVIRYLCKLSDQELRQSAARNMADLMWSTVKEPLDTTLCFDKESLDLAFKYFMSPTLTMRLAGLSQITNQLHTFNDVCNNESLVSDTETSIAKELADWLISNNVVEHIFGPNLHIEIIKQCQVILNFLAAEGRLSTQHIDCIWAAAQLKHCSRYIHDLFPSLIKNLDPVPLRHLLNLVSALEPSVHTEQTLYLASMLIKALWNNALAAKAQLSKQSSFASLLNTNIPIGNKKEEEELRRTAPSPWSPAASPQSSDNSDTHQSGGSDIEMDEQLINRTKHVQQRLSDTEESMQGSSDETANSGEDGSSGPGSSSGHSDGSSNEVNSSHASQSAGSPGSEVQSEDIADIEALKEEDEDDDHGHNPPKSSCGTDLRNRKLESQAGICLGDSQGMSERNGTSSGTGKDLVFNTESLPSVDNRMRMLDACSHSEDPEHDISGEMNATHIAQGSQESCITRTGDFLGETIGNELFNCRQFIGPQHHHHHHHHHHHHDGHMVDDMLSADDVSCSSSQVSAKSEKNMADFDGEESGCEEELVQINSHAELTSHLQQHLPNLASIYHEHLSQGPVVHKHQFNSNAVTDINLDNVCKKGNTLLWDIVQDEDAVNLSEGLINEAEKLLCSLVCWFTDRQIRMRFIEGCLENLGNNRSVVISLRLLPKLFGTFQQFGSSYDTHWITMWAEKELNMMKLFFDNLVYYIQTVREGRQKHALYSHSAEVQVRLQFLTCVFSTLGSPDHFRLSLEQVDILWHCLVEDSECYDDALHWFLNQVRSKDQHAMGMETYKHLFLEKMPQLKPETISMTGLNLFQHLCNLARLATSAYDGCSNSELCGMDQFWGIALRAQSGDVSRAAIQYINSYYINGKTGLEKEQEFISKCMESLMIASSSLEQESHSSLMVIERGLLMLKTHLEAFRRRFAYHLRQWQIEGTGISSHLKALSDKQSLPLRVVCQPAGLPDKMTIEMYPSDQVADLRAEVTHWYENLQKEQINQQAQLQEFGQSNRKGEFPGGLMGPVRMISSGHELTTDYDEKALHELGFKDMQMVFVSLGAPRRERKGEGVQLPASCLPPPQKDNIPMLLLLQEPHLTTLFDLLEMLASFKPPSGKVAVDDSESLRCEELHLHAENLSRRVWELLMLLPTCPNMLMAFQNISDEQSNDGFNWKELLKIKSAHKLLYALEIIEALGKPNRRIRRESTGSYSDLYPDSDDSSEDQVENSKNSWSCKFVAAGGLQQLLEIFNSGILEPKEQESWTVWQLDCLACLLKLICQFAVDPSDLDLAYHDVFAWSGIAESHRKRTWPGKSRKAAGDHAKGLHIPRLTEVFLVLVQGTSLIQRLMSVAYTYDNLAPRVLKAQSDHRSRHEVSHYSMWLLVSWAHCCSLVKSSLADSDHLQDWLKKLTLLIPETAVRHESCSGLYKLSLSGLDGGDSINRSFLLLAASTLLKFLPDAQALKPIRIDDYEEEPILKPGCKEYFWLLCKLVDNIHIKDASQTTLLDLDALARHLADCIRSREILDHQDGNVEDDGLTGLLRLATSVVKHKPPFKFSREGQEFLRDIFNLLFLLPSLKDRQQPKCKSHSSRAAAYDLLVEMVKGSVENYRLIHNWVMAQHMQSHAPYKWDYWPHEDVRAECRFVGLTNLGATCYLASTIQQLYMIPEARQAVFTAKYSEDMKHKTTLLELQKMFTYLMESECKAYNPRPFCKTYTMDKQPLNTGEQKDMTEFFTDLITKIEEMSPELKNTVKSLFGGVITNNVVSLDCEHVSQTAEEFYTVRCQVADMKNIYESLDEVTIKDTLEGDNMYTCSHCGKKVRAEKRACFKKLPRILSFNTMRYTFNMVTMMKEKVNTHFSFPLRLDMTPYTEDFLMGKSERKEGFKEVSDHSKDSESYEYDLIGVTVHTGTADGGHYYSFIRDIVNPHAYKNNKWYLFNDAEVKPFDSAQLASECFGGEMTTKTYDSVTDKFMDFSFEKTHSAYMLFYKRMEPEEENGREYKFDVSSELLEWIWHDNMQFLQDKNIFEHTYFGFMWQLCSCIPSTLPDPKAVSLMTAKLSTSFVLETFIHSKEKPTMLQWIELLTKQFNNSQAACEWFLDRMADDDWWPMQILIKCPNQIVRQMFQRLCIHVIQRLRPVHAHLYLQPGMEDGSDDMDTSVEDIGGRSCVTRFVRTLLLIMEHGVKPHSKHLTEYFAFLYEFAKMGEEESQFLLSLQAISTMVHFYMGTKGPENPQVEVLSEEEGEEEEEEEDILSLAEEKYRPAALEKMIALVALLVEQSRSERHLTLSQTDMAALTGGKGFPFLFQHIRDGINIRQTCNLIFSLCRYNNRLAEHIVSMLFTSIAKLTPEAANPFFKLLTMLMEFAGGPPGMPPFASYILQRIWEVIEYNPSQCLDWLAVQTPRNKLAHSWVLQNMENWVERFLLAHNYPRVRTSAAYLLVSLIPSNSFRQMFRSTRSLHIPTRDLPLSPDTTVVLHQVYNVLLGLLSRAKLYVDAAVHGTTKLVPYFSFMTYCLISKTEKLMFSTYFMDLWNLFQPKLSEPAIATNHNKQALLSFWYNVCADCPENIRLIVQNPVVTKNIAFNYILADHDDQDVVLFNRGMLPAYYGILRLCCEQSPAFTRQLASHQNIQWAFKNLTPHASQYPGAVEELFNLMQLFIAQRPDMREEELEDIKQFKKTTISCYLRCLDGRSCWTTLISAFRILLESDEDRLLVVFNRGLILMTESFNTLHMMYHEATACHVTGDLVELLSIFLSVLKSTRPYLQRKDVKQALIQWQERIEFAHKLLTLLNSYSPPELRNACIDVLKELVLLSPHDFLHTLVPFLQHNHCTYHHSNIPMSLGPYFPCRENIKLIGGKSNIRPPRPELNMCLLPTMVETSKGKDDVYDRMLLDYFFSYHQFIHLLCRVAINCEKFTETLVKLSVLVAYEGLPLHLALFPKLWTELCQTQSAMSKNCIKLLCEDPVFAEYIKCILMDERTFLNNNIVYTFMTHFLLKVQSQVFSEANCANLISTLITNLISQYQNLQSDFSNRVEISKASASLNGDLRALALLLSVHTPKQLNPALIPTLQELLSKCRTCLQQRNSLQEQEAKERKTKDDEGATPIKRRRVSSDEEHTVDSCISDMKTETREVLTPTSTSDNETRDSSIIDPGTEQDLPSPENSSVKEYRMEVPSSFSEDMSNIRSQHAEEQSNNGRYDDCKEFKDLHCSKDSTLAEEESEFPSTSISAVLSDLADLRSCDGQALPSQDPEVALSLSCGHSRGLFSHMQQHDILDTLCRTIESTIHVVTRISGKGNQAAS

O=C(CCl)N1CCc2ccccc2C(O)C1 (stereo not given)
inactive: USP34 -0.224 | USP36 -0.441 | USP38 -0.0535 | USP39 0.0381 | USP4 -0.274

Reference: the supplement of paper PMC11732987, “Enantioselective OTUD7B fragment discovery through chemoproteomics screening and high-throughput optimisation” (Communications Chemistry, 2025)
